# Screen size: about 400,000 compounds; about 13,000 (3.2%) were called active. Roughly 18% stayed inconclusive and do not appear here. Calls follow the shape of the dose curve; as a rule, active = well fitted cell-killing curve with a large enough effect; inconclusive = small, poorly fitted or top-dose-only effect, or effect the other way; inactive = flat fitted curve, though single readings scatter. The sample as a whole holds a higher share of actives than the screen did.
# Assay: qHTS assay for MDR1-selective chemotherapeutics: Primary screen using the drug-selected MDR subline cells KB-V1; also: nearly all actives have a fitted effect of over 60% in size
# Settings: KB-V1 MDR cells viability, CellTiter-Glo, 72 h; series mostly up to 46.1 µM; activity change, negative = cytotoxicity: at the top concentration
# Procedure, shortened: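 Following 72 h at 37 degrees C with compound, KB-V1 cell viability was read by CellTiter-Glo luminescence, medium being phenol-red-free DMEM plus 10% FBS; concentration-response parameters came from normalized, curve-fitted qHTS data.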
# % is scaled to controls: 0 for no effect and ±100 for the full control effect; potency is read from the fitted curve at half-maximal effect.
Compound,"activity change, negative = cytotoxicity",Potency
CCOC(=O)N1CCN(S(=O)(=O)c2ccc(OC)cc2)CC1,-6.07% (inactive),–
O=C(Nc1ccccn1)c1sc2ccc([N+](=O)[O-])cc2c1Cl,-9.59% (inactive),–
O=[N+]([O-])c1cc(-c2nc(-c3ccccc3)no2)ccc1NCc1ccco1,17.7% (inactive),–
O=C(Nc1cc(S(=O)(=O)Nc2ccc(Cl)cc2)ccc1O)c1ccc(F)cc1F,–,23.1 µM (active)
CN(CC(=O)Nc1cccc(F)c1)C(=O)C1=COCCO1,17.7% (inactive),–
COc1ccc(C(=O)NC2CC2)cc1OC1CCN(Cc2cnn(C)c2)CC1,2.24% (inactive),–
CC(C)CNC(=O)C(=O)NCC(c1ccc2c(c1)OCO2)N1CCOCC1 (stereo not drawn),8.13% (inactive),–
CCOCCc1nn2c(=O)cc(COC(=O)CNC(=O)c3ccc(C(C)(C)C)cc3)nc2s1,22% (inactive),–
O=C(Cc1ccc(Cl)cc1)Nc1ccc2nn(-c3ccc(Cl)cc3)nc2c1,0.721% (inactive),–
CCOc1ccc(C(=O)Nc2ccc3nc4c(c(Nc5ccccc5OC)c3c2)CCCC4)cc1,0% (inactive),–
CCOC(=O)c1c(NC(=O)Cc2coc3ccc(CC)cc23)sc2c1CCC2,-15.3% (inactive),–
CC(=O)Nc1ccc(-c2ccnc3c2CC(C(=O)NC(C)C)O3)cc1 (stereo not drawn),-3.89% (inactive),–
Cc1ccc(Cn2cc(CN3CC(N4CCN(C)CC4)CS3(=O)=O)nn2)cc1 (stereo not drawn),-0.565% (inactive),–
COc1ccccc1OCCCCCCN1CCN(C)CC1,20.9% (inactive),–
CC1(C)NC(=O)N(CC(=O)Nc2ccc(-c3ccccc3)cc2)C1=O,6.88% (inactive),–
Cc1ccc2[nH]c(=O)c(CN(CC3COCCO3)C(=O)Nc3ccccc3C)cc2c1 (stereo not drawn),-18.7% (inactive),–
Cc1cccc(N(Cc2ccccc2)C(=O)c2cc(S(=O)(=O)N3CCOCC3)ccc2F)c1,-12.4% (inactive),–
COC(=O)[C@@]1(Sc2ccc(C)cc2)CC(=O)N(c2cccc(SC)c2)[C@@H]1c1ccccc1,–,20.6 µM (active)
CC1CCCCN1Cc1c(O)ccc2c(=O)c(-c3cccc(Cl)c3)c(C(F)(F)F)oc12 (stereo not drawn),10.4% (inactive),–
COc1cc(S(=O)(=O)N(Cc2cccs2)C2CC2)ccc1-n1cnnn1,–,4.61 µM (active)
CC(=O)c1ccc(Nc2nc(C(N)c3ccccc3)cs2)cc1 (stereo not drawn),-0.67% (inactive),–
COCCN(CCOC)S(=O)(=O)c1ccc(/C(O)=C(\C#N)c2nc3ccccc3[nH]2)cc1,-17.6% (inactive),–
CCOC(=O)C1CCN(C(=O)c2oc3ccc(S(=O)(=O)N4CCCCCC4)cc3c2C)CC1,-20% (inactive),–
COc1cccc(-c2ccc(SCC(=O)N3CCN(c4ccccc4)CC3)nn2)c1,–,14.6 µM (active)
Cc1ccc(NC(=O)CN(C)Cc2ccc(F)cc2)c([N+](=O)[O-])c1,–,9.2 µM (active)

Compound,"activity change, negative = cytotoxicity",Potency
CN(C)c1ccc(C(CNS(=O)(=O)c2cc(F)ccc2F)N2CCOCC2)cc1 (stereo not drawn),4.28% (inactive),–
CCN1CCN(c2ccc([N+](=O)[O-])cc2C(=O)c2ccc(Cl)cc2)CC1,–,23.1 µM (active)
NC(=O)Cc1nc2scc(-c3ccc(Cl)cc3)c2c(=O)[nH]1,34.2% (inactive),–
Cc1ccc(F)c(S(=O)(=O)NC(=O)C2(C)CCN2C(=O)c2ccco2)c1 (stereo not drawn),2.85% (inactive),–
CCOc1ccc(CNCc2c(C(=O)O)c(C)n(Cc3cccc(OC)c3)c2C)cc1OC,0% (inactive),–
CCc1ccccc1NC(=O)N1CCN(C(=O)c2nsc3ccccc23)CC1,-9.18% (inactive),–
Nc1cc(=O)n(Cc2ccccc2)c(=O)n1Cc1ccccc1,–,18.4 µM (active)
Cc1ccc2c(CN3CCN(S(=O)(=O)c4ccccc4C(F)(F)F)CC3)cc(=O)oc2c1,-4.4% (inactive),–
CCc1nc2ccc(C(=O)N3CCC(O)(Cc4ccccc4)CC3)cn2c1N(C)C(=O)Cc1ccccc1,19.7% (inactive),–
COc1cc(C(=O)NCCc2csc3nc(-c4ccccc4C)nn23)cc(OC)c1OC,5.16% (inactive),–
CCCCC(CCCC)c1ccc(C=Nc2ccc(/C=C/c3ccnc4ccccc34)cc2)cc1,0% (inactive),–
CC(C)Sc1oc(-c2cccs2)nc1S(=O)(=O)c1ccc(Cl)cc1,-19.7% (inactive),–
O=C(Nc1nnc(S(=O)(=O)N2CCCc3ccccc32)s1)c1cccc(F)c1,-5.74% (inactive),–
C/C(=N\N)c1c(-c2ccccc2)c2cc(Br)ccc2[nH]c1=O,10.2% (inactive),–
CCOc1cc(N2CCOCC2)c(OCC)cc1NC(=O)c1ccc(C)s1,2.44% (inactive),–
CCCNC(=O)C1(C)CCCN(Cc2cccc(C(F)(F)F)c2)C1 (stereo not drawn),3.51% (inactive),–
Cc1cc(C)n2ncc(C(=O)N3CCCC3)c2n1,-7.32% (inactive),–
CCCC/C=C/c1cccc2nncn12,5.91% (inactive),–
CCn1c(SCC(=O)Nc2ccc3c(c2)OCCO3)nc2c(c1=O)SC(C)C2 (stereo not drawn),–,4.11 µM (active)
CCCC(=O)N1CCN(c2nc3c(OC)ccc(C)c3s2)CC1,-4.94% (inactive),–
O=C(Nc1ccc(NC(=O)c2cccs2)cc1)c1ccc2ccccc2c1,1.68% (inactive),–
Cc1ccc(-c2nn3c(=O)cc(CN4CCN(S(=O)(=O)c5ccc(Cl)cc5)CC4)nc3s2)cc1,-6.24% (inactive),–
COc1ccc(CCNS(=O)(=O)c2cc(-c3cc(C)no3)ccc2C)cc1OC,14.1% (inactive),–
CN(C)c1ccnc2sc(C(=O)c3ccccc3)c(N)c12,12.2% (inactive),–
Cc1cccc(CC(=O)Nc2c3c(nn2-c2cccc(Cl)c2)CS(=O)C3)c1 (stereo not drawn),–,20.6 µM (active)

Compound,"activity change, negative = cytotoxicity",Potency
Cc1cc2nc(C)n(CCCNC(=O)Nc3ccccc3)c2cc1C,–,23.1 µM (active)
COc1ccc(OC)c(C(=O)c2coc3ccc(O)c(CN4CCOCC4)c23)c1,–,7.31 µM (active)
O=C(C1CC1)N1CCN=C1SCc1ccc(Cl)cc1,0% (inactive),–
CCOC(=O)CSC1=Nc2ccccc2C2=NC(CCC(=O)NCc3ccc(F)cc3)C(=O)N12 (stereo not drawn),8.51% (inactive),–
CS(=O)(=O)N1CCN(c2ccc(C(=O)NC3C4CC5CC(C4)CC3C5)cc2[N+](=O)[O-])CC1 (stereo not drawn),–,11.6 µM (active)
CCOc1cccc2c1N[C@@H](c1ccc(C(=O)O)cc1)[C@H]1CC=C[C@@H]21,17.3% (inactive),–
O=C(NCC(O)c1nc2ccccc2[nH]1)c1ccc(Br)cc1 (stereo not drawn),20.8% (inactive),–
Cc1ccc(C)c2sc(NC(=O)c3ccc(S(=O)(=O)N4CCCC4)cc3)nc12,8.13% (inactive),–
COc1ccc(C2NC(=O)c3ccccc3N2)cc1 (stereo not drawn),0% (inactive),–
CCCc1c(-c2ccccc2F)ncn1Cc1ccccc1OC,–,20.6 µM (active)
Cc1cccc(C)c1NC(=O)CNC(=O)c1ccc(N2CCOCC2)c([N+](=O)[O-])c1,9.61% (inactive),–
CCOc1ccccc1NC(=O)Cn1nnc(C(=O)NCc2cccs2)c1N,–,0.58 µM (active)
Cc1cccc(NC(=O)N(Cc2cc3cc(C)cc(C)c3[nH]c2=O)CC2COCCO2)c1 (stereo not drawn),6.39% (inactive),–
CCc1cc(=O)oc2cc(OCC(=O)N3CCCc4ccccc43)ccc12,-23.3% (inactive),–
COc1ccc(NC(=O)C(c2ccncc2)n2c(=O)c(-c3cc4ccccc4[nH]3)nc3ccccc32)cc1 (stereo not drawn),-0.812% (inactive),–
COCCNC(=O)c1ccc2c(c1)N=C(C)c1cc(C)ccc1S2,–,0.92 µM (active)
COc1ccccc1NC(=O)CSc1nnc(CNC(=O)c2ccccc2F)o1,0% (inactive),–
O=C(NCCCN1CCOCC1)c1cc2c(s1)CCC2,13.1% (inactive),–
O=C(CCNC(=O)c1ccccc1Cl)NCc1ccco1,17.2% (inactive),–
CC(C)(C)C(=O)Nc1cccc(-c2ccc[nH]2)n1,–,16.4 µM (active)
C=CCn1c(SCc2csc(C)n2)nc2scc(-c3ccc(C)o3)c2c1=O,–,11.6 µM (active)
COc1ccc(C(=O)O/N=C(\N)Cc2ccc(Cl)cc2Cl)cc1OC,–,23.1 µM (active)
CC1(C)C=Cc2c(ccc(C(=O)/C=C/c3ccccc3)c2O)O1,0% (inactive),–
O=C(Oc1ccc(-c2nc(-c3ccccn3)no2)cc1)c1ccccc1,–,7.31 µM (active)
O=C(/C=C/[C@H]1O[C@@H](n2cnc3c(NC(=O)c4ccccc4)ncnc32)[C@H](O)[C@@H]1O)NCc1ccccc1,-15.7% (inactive),–

Compound,"activity change, negative = cytotoxicity",Potency
COc1ccccc1CCNC(=O)C(=O)NCCC1CCCCN1S(=O)(=O)c1cccs1 (stereo not drawn),-9.95% (inactive),–
COc1ccc(C2c3c(oc4ccccc4c3=O)C(=O)N2Cc2ccc3c(c2)OCO3)cc1 (stereo not drawn),12.9% (inactive),–
O=C(NCCCN1CCOCC1)C1CCCN(S(=O)(=O)N2CCCCC2)C1 (stereo not drawn),1.22% (inactive),–
CC1(C(=O)NCC2CCOCC2)Cc2c(-c3cccc(C(N)=O)c3)ccnc2O1 (stereo not drawn),3.72% (inactive),–
CCCC(C(=O)n1nc(C)cc1C)C(NS(=O)(=O)c1ccc(C)cc1)c1ccccc1 (stereo not drawn),–,23.1 µM (active)
CC(C)c1ccc(NC(=O)CN(C)S(=O)(=O)c2ccc3c(c2)c(=O)n(C)c(=O)n3C)cc1,-2.65% (inactive),–
CCOC(=O)c1sc(NC(=O)C(CC)Sc2nccn2C)nc1C (stereo not drawn),-18.2% (inactive),–
CCn1c2c(c(=O)n3ncc(C(=O)N4CCN(c5ccccc5)CC4)c13)CN(Cc1ccc(OC)cc1)CC2,-27.7% (inactive),–
COc1cc(CNC(=O)c2cc3n(n2)CCCN(Cc2cccc(F)c2)C3=O)cc(OC)c1OC,1.03% (inactive),–
CCN1C(=O)[C@@H]2[C@@H]3CN(S(=O)(=O)c4ccccc4C)[C@@H](c4ccc(Cl)cc4)[C@@H]3C(=O)C[C@@H]2C1=O,3.41% (inactive),–
O=C(CC1CCCCC1)NCc1ccccc1,-3.84% (inactive),–
CCn1c(SCC(=O)NCC2CCCO2)nc2ccccc21 (stereo not drawn),19.3% (inactive),–
Cc1ccc(S(=O)(=O)c2nnn3c2nc(N2CCN(c4ccccc4F)CC2)c2cc(Cl)ccc23)cc1C,0% (inactive),–
Cc1ccccc1S(=O)(=O)NC(=O)C1(C)CCN1C(=O)C1(c2ccc(Cl)cc2)CC1 (stereo not drawn),19.1% (inactive),–
COc1cc(-c2noc(C3CCCN(S(=O)(=O)c4cccc(Cl)c4)C3)n2)cc(OC)c1OC (stereo not drawn),-13.3% (inactive),–
CCC(C(=O)NC(C)(C)C)n1c(-c2ccccc2)nc2ccccc21 (stereo not drawn),-16.9% (inactive),–
CSc1n[nH]c(-c2ccco2)n1,-8.81% (inactive),–
O=C(NCCN1CCOCC1)c1ccc2c(c1)N(Cc1ccc(Cl)cc1)CCS2,2.02% (inactive),–
Cc1ccc(S(=O)(=O)N[C@H](CO)C(C)C)cc1,-2.47% (inactive),–
O=S(=O)(/N=C(/Nc1ccccn1)c1ccccc1)c1ccc(Cl)cc1,–,14.6 µM (active)
Cc1cccc(N2CCN(C(=O)c3cnc(N4CCCC4)nc3C)CC2)c1C,–,inactive
C[C@@H]1CN([C@H](C)CO)C(=O)c2cc(Br)cnc2O[C@@H]1CN(C)Cc1cncnc1,-10.7% (inactive),–
COc1ccccc1CNC(=O)CCn1c(=O)sc2ccccc21,-7.38% (inactive),–

# — PubChem BioAssay AID1347076 (National Center for Advancing Translational Sciences (NCATS), 2019)
